Screens (PubChem)
In the library only some 7.3% were active in any assay of this set; here they are far more common.
FLuc modulator: counter-screen for miR-21 project: firefly luciferase inhibitors or activators | P08659 | purified FLuc, Km substrates, luminescence inhibition | Potency, µM (top dose mostly 57.5 µM), usual class: inhibitors | 360,000 compounds, 6.9% hits; also: nearly all actives have a fitted effect of over 55% in size
Target sequence (P08659 whole entry, looked up): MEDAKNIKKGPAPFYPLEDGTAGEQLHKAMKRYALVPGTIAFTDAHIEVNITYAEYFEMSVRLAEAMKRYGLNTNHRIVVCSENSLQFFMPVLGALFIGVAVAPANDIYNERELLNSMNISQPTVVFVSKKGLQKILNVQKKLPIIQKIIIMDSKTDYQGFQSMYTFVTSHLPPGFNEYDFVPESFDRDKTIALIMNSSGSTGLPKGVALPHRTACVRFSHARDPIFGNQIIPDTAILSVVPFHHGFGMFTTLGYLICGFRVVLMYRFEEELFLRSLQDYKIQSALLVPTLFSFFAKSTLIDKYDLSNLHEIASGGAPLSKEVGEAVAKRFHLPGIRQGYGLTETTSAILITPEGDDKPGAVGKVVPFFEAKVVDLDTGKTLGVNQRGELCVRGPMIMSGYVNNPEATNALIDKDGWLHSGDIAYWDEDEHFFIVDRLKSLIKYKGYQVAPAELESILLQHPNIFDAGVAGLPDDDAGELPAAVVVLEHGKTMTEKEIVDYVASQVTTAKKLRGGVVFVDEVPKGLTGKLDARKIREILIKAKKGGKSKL
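Biochemical qHTS of compounds, final roughly 60 µM downward over six points, against 10 nM purified firefly luciferase using Km concentrations of substrates (10 uM D-luciferin, 10 uM ATP) in Tris acetate pH 7.5 buffer; luminescence output.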
ELG1 genotoxic: induces genotoxicity in HEK293T cells with luciferase-tagged ELG1; AID 504466; HEK293T ELG1-luciferase reporter, luminescence, 16 h; Potency, µM (highest dose often 46 µM), usual class: activators; 330,000 compounds, 1.3% hits; also: nearly all actives have a fitted effect of over 60% in size
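After overnight (16 hr) compound treatment at 37 °C, ELG1-luciferase HEK293T cells were lysed with ONE-Glo; luminescence quantified 30 min later at room temperature.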
Rab9 prom act: activators of Rab9 promoter. Huh7 Rab9 promoter-luciferase reporter, luminescence, 24 h. Potency, µM (titrated, usually from 9.22 µM), actives largely listed as activators. 320,000 compounds, 2.8% hits; also: nearly all actives have a fitted effect of over 60% in size
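Using Huh7 cells stably transfected with Rab9 promoter–luciferase, compounds were incubated 24 h at 37 °C, 5% CO2; luciferase luminescence was read 10 min after reagent addition.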
NPC1 promoter act: activates the NPC1 promoter. AID 485313. Huh7 NPC1 promoter luciferase reporter, 24 h. Potency, µM (series often up to 9.22 µM), most hits filed as activators. 320,000 compounds, 2.4% hits; also: nearly all actives have a fitted effect of over 60% in size
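Readout is luciferase luminescence, reflecting NPC1 promoter activation in stably transfected Huh7 cells after 24 h compound exposure at 37 °C in reduced-serum medium with 10% FBS.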
SMN2 splice up: increases expression of the SMN2 splice variant; HEK293 SMN2-luciferase splicing reporter, luminescence, 30-36 h; Potency, µM (highest dose often 46.1 µM), usual class: activators; 210,000 compounds, 2.8% hits; AID 1458; also: nearly all actives have a fitted effect of over 55% in size
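qHTS luciferase splicing reporter: luminescence rises when SMN2 exon 7 is included in transfected HEK293 cells. Compound exposure lasted 30-36 h at 37C, with 4.5 mM final sodium butyrate as control, followed by a ONE-Glo read.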
KinaseGlo FLuc: Kinase-Glo luciferase inhibition (counter-screen) | Q27757 | Kinase-Glo luciferase, ATP luminescence, 8 min | Potency, µM (highest dose often 38.3 µM), usual class: inhibitors | 200,000 compounds, 0.28% hits; also: nearly all actives have a fitted effect of over 60% in size
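Kinase-Glo luciferase light output from ATP and luciferin was measured with 10 uM ATP, within the enzyme's linear range. Buffer: 50 mM imidazole pH 7.2, 50 mM KCl, 7 mM MgCl2, 0.01% Tween 20, 0.05% BSA; luminescence read after 8 min at ambient temperature.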
Hits are given with their value; 0 = inactive; ? = inconclusive; - = no result shown; [ ] = another dose, or the depositor's remark. Calls follow the shape of the dose curve; as a rule, active = well fitted curve in the direction sought with a large enough effect; inconclusive = small, poorly fitted or top-dose-only effect, or another doubt; inactive = no such curve, though single readings can be large; an effect the other way counts as inactive or inconclusive.

SMILES	FLuc modulator	ELG1 genotoxic	Rab9 prom act	NPC1 promoter act	SMN2 splice up	KinaseGlo FLuc
COc1cccc(NC(=O)Nc2ccc3c(c2)N(C)C(=O)CS3)c1	12µM	0	0	0	0	0
CC(C)(C)NC(=O)NCCc1ccccc1	21µM	?	4µM	1.4µM	-	-
O=S(=O)(Nc1nc2ccccc2nc1N1CCc2ccccc2C1)c1ccc(Cl)cc1	0	0	0	0	0	0
Cc1ccc(OC(=O)c2cccc(S(=O)(=O)N(C)C)c2)c(-n2nc3ccccc3n2)c1	0	4.61µM	2.82µM	3.55µM	?	0
COc1ccc(/C=C/C(=O)Nc2cccc(N3CCOCC3)c2)cc1OC	26.9µM	0	0	0	0	0
CCC1CN(C(=O)N2CCC(C(=O)N3CCN(c4ccccc4F)CC3)CC2)c2ccccc2O1 (stereo not drawn)	0	-	-	-	-	-
Cc1ccc(-c2cc3ncc4c(n3n2)-c2cc(Cl)ccc2OC4)cc1	0	-	-	-	0	-
Cc1cc(NC(=O)Nc2ccc3c(ccn3C)c2)sn1	-	-	6.51µM	7.31µM	?	0
O=C1c2ccccc2-c2onc3c(Oc4ccccc4)cc(O)c1c23	?	?	0	0	11µM	0
Cc1noc(NS(=O)(=O)c2ccc(N/C=C\C(=O)c3ccc(F)cc3)cc2)c1C	?	0	0	0	0	0
COC(=O)NNC(=O)c1ccccc1OC	0	0	0	0	0	0
O=c1[nH]c(Nc2nc3ccccc3o2)nc2c1CCCC2	1.51µM	?	0.316µM	0.316µM	3.55µM	0
O=C(CNc1ccc(Br)cc1)c1ccccc1	?	?	0	0	0	0
O=C(CN1CCCCC1)N/N=C/c1cccc(Cl)c1	0	0	0	0	-	-
Cc1cccc(C(=O)Nc2ccc3ccccc3c2)c1	2.4µM	?	0.63µM	?	-	-
O=c1sc(Nc2ccccc2)nc2ccsc12	12µM	18µM	?	0	0	0
COc1cc(-c2nc(-c3cccc(C)c3)no2)cc(OC)c1OC	?	0	0	0	0	0
CC(C)c1ccc(NC(=O)C2=NNC(=O)CC2)cc1	12µM	?	3.2µM	2.8µM	-	-
O=C(NCCCSc1ccccc1)c1cc(Cl)ccc1O	11µM	?	0	0	-	-
CCCCC(NC(=O)Cc1c(C)c2cc3c4c(oc3c(C)c2oc1=O)CCCC4)C(=O)O (stereo not drawn)	?	0	0	0	-	-
COc1ccc(/C=C/C(=O)O/N=C(\N)c2cccnc2)cc1OC	0	0	0	0	-	-
OCc1cn(Cc2ccc(O)c3ncccc23)cn1	0	-	0	0	-	-
O=C(Cn1c(=O)n(-c2ccc(Cl)cc2)c(=O)c2sc3ccccc3c21)NC1CCCCC1	0	-	-	-	0	-
Cc1cc(NCCCn2ccnc2)n2nc(-c3ccc(F)cc3)cc2n1	9.5µM	0	0	0	0	0
CCOCCCNC(=O)C(c1ccc(C)cc1)N(Cc1ccc2c(c1)OCO2)C(=O)c1ccc(NC(C)=O)cc1 (stereo not drawn)	0	-	-	-	0	-
SMILES	FLuc modulator	ELG1 genotoxic	Rab9 prom act	NPC1 promoter act	SMN2 splice up	KinaseGlo FLuc
C/C(=N\NS(=O)(=O)c1ccccc1)c1cccc(NC(=O)c2cccc(Cl)c2)c1	23.9µM	0	0	0	0	0
O=C(NC(=S)NCc1ccccc1)c1ccc(Br)o1	0	0	0	0	-	-
O=C(NCCc1ccccc1)c1cc(-c2ccc(Br)cc2)on1	0	-	-	-	0	-
COc1cccc(Nc2ncnc3c2cnn3-c2cccc(C)c2)c1	17µM	0	?	?	0	0
COCC(=O)Nc1ccccc1C(=O)Nc1ccc(OC)cc1	0	?	2.8µM	?	?	0
Cc1ccccc1-c1nnc(CS(=O)(=O)c2ccccc2)o1	4.78µM	?	1.12µM	1.12µM	-	-
CC1CCC(NC(=O)Cn2cc3c(n2)CCCC3)CC1 (stereo not drawn)	?	7.3µM	?	?	0	0
N/C(=N\OC(=O)Nc1ccccc1)c1ncc(C(F)(F)F)cc1Cl	12µM	23µM	?	0	0	0
Cc1c(CCC(=O)NCCCCCC(=O)O)c(=O)oc2c(C)c3oc4c(c3cc12)CCCC4	?	0	0	0	-	-
O=C(Nc1ccc(NC(=O)c2cccs2)cc1)c1ccc(Br)o1	0	?	0	0	0	0
O=C(NCCc1ccc(Cl)cc1)c1ccc2c(c1)N(Cc1ccccc1)C(=O)CS2	0	-	-	-	-	-
CN(C)c1ccc(/C=N/NC(=O)c2nonc2N)cc1[N+](=O)[O-]	12µM	0	0	0	-	0
CCc1ccc(Nc2nnc(SC(C)C(=O)NC3CC3)s2)cc1 (stereo not drawn)	-	0	-	-	-	-
Cc1cc(C(=O)OCC(=O)Nc2cc(S(=O)(=O)N(C)C)ccc2C)c2ccccc2n1	0	0	0	0	0	0
NC(=[SH+])N=N/C=C1/C=CC=CN1.O=S(=O)(O)O.[Fe]	-	-	-	-	0[9.22 µM]	0[7.66 µM]
CCOC(=O)CNC(=O)c1ccc2[nH]c3ccccc3c2c1	16.9µM	0	0	0	0	0
